FAS TE block: blocks the thioesterase domain of human fatty acid synthase; recombinant FAS-TE, OMFH fluorogenic substrate, fluorescence endpoint; 0.67% of 360,000 active; inhibition, % at 15 µM; AID 602261; P49327;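 active means compounds whose normalised, plate-corrected inhibition of enzyme fluorescence in the single-dose primary screen is 50% or more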;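 further: 0% = DMSO with enzyme and 100% = substrate without enzyme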
PLCg1 inh: PLC-gamma1 (human) inhibition, primary screen. inhibition, % at 12.2 µM. 0.84% of 370,000 active. purified PLC-gamma1, fluorogenic substrate, fluorescence. P19174. AID 720700; in the data active means inhibition above about 9.5%
PLC-beta3 inh: PLC-beta3 (human) inhibition, primary screen | Q01970 | Purified PLC-beta3, fluorogenic substrate, fluorescence | inhibition, % at 12.2 µM | 0.18% of 370,000 active; in the data active means inhibition above about 11%;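 further: 0% = median of compound wells on plate and 100% = full blocker control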
H9c2 protect: protects H9c2 cardiomyocytes from peroxide injury. 0.63% of 360,000 active. H2O2 injury protection, ATPLite, 2 h. protection from H2O2 cell death, % at 20 µM. AID 588492;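 active means compounds giving at least 50% protection of heart cells from peroxide-induced death in the single-dose screen, raw or plate-pattern-corrected value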;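 further: 0% = DMSO wells with peroxide and 100% = DMSO wells without peroxide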
* marks the source's active call; other numbers are inactive results; i = inactive; / = not tested or not shown; ! = not confirmed by another sample. Shown are actives, neighbours in structure and some others; about 2.2% of the full set was active somewhere.

SMILES	FAS TE block	PLCg1 inh	PLC-beta3 inh	H9c2 protect
CC(C)=CCC/C(C)=C/CNCC(=O)N1c2ccccc2[C@]2(C)C[C@@H]3C(=O)N(C/C=C(\C)CCC=C(C)C)CC(=O)N3[C@H]12	/	2	-2	/
O=C1Cc2ccccc2C(=O)N1	50	11*	0	/
Cc1cccc(NC(=O)c2cc(-c3ccco3)nc3ccccc23)n1	-3	-438	i	61*
O=C(NCc1ccc(F)cc1)Nc1nnc([C@@H]2C[C@H](O)[C@@H](CO)O2)s1	-10	-2	1	14
Cc1ccc(-c2n[nH]c(=O)c3ccccc23)cc1S(=O)(=O)NCC1CCCO1 (stereo unspecified)	-4	-3	-2	71*
O=C(Cn1nc(-c2ccccc2)ccc1=O)NCCc1ccccc1F	/	-2	0	/
CC(C)CN(C(=O)CCNC(=O)c1ccc([N+](=O)[O-])cc1)C1CCS(=O)(=O)C1 (stereo unspecified)	5	7	11*	5
COc1cc2c(cc1OC)C(c1cccs1)N(C(=O)C(C)C)CC2 (stereo unspecified)	-7	-1	1	4
Cc1ccc2nc(CN(C)C(=O)[C@@H](Cc3ccccc3)NC(=O)[C@H]3O[C@@H](n4cnc(C(N)=O)n4)[C@H](O)[C@@H]3O)[nH]c2c1	/	0	-1	/
COC(=O)[C@@H](NC(=O)Nc1cccc(Br)c1)C(C)C	-5	1	2	-1
C=CCOc1ccc(/C(O)=C2/C(=O)C(=O)N(CCCN3CCOCC3)C2c2ccc(OC)cc2)cc1 (stereo unspecified)	-5	-2	-2	7
O=C(c1cc(=O)[nH]c2ccccc12)N1CCN(S(=O)(=O)c2ccc3ccccc3c2)CC1	6	-20	-31	103*
COc1cc2oc3ccc(C#Cc4ccc(N)cc4)cc3c(=O)c2cc1OC	10	-96	-151	57*
CCC[C@@H](/C=C/C(=O)OC(C)(C)C)Sc1ccc(OC)cc1	/	-1	1	/
Cc1ccc(CN2CCCC(C(=O)N3CCCC3)C2)cc1 (stereo unspecified)	-4	2	-1	3
Cc1ccc(OCCOC(=O)c2sc(=S)n(C)c2C)cc1	58*	4	4	-11
Cc1ccccc1NC(=O)c1cc(-c2ccco2)nc2ccccc12	7	-315	-444	1
COCCn1nnnc1C(C(C)C)N(Cc1cccnc1)Cc1cc2cc(OC)ccc2[nH]c1=O (stereo unspecified)	-7	-17	-25	61*
CCc1cc(C(=O)Nc2nc(-c3ccccn3)cs2)sc1C	0	-55	-74	72*
Cn1c(Cc2cccs2)nnc1SCC(=O)N1CCCc2ccccc21	-5	-3	-4	5
O=C(Nc1ccc(Br)c(C(F)(F)F)c1)[C@@H]1CC=C[C@@H]2CCN(CC3CC3)C(=O)[C@@H]21	/	1	3	/
Cc1ccc(C)c(S(=O)(=O)N2CCN(C(=O)Cn3[nH]c(=O)c4ccccc4c3=O)CC2)c1	1	2	3	61*
Cc1c(NC(=O)CN2CC(C)OC(C)C2)c(=O)n(-c2ccccc2)n1C (stereo unspecified)	-5	14*!	2	9
CCN(C(=O)Cn1nnc(-c2ccncc2)n1)c1ccccc1	/	1	3	/
COC(=O)[C@]12C[C@H](CC(=O)NCCc3ccccc3OC)C(=O)N(CCc3ccc(OC)c(OC)c3)C1=C[C@H](C(C)(C)C)O[C@@H]2C	/	0	0	/
SMILES	FAS TE block	PLCg1 inh	PLC-beta3 inh	H9c2 protect
O=C(Nc1nc(-c2ccccn2)cs1)c1ccc(-c2ccccc2F)o1	18	-158	-200	58*
N#Cc1ccc(C#Cc2ccc3oc4ccccc4c(=O)c3c2)cc1	-11	-6	-10	-2
COc1ccc(S(=O)(=O)N2Cc3ccccc3CC2C(=O)Nc2ccc(O)cc2)cc1OC (stereo unspecified)	-3	-1	1	58*
Cc1ccc(N=Nc2ccc(O)c(/C=N\NC(=O)c3ccc(N)cc3)c2)cc1C	-1	-5	-1	56*
C/C(=N\NC(=O)C(C)Oc1ccc([N+](=O)[O-])cc1)c1ccccn1 (stereo unspecified)	13	1	1	50*
N#CCCSc1ccccc1NC(=O)c1cc(=O)c2ccccc2o1	4	-2	-4	52*
Cc1cc(C)c2cccc(N)c2n1	4	-2	0	-3
O=C(NCCc1ccccc1F)c1ccc(Sc2ccccc2Cl)c([N+](=O)[O-])c1	/	0	0	/
CCCNC(=O)C1(C)CCCN(C(=O)c2ccc(C)c(F)c2)C1 (stereo unspecified)	-6	1	6	1
COc1ccc(-c2nnc3sc(-c4ccco4)nn23)cc1OC	7	-3	-9	58*
Cc1cc(NC(=O)COC(=O)Cn2[nH]c(=O)c3ccccc3c2=O)c([N+](=O)[O-])cc1C	3	1	-1	93*
Cc1cc(C)c2ccc(N)nc2c1O	0	0	-1	60*
Nc1c(C(=O)N/N=C/c2cccnc2)oc2nc(-c3ccccc3)cc(-c3ccco3)c12	-6	-97	-149	68*
CC(C)Cc1nnc(NC(=O)C2CC(=O)N(c3ccc4c(c3)OCCO4)C2)s1 (stereo unspecified)	-7	-8	-13	0
CCN(CC)C(=O)CSc1nnc(-c2cccs2)o1	/	-2	1	/
COc1ccc(-n2c(SCC(=O)Nc3cc(C)c(NC(=O)c4ccccc4)cc3OC)nnc2-c2ccco2)cc1	/	7	2	/
CSc1ccc(CNC(=O)C2(C)CCCN(C(C)=O)C2)cc1 (stereo unspecified)	-6	4	11*	0
CN(C(=O)c1ccc(NC(=O)Cc2cccc(NC(=O)C3CCCN(S(=O)(=O)c4cccc([N+](=O)[O-])c4)C3)c2)cc1)C1CC1 (stereo unspecified)	28	3	3	-22
CC(C)(C)NC(=O)c1cc(NC(=O)c2cccs2)cc(NC(=O)c2cccs2)c1	-4	/	/	63*
O=S1(=O)CCN(CCCc2ccccc2)CC1	-8	2	2	2
Cc1ccc(OCCCCN(C)Cc2ccccc2)c(Br)c1	10	0	4	-1
COc1ccc(OCC(O)Cn2c(Nc3cccc(C)c3)nc3c2c(=O)n(C)c(=O)n3C)cc1 (stereo unspecified)	9	7	5	64*
O=C(N/N=C/c1ccccc1O)c1ccncc1	1	-1	-4	59*
Cc1ccc(-c2nn3c(C)nnc3c3ccccc23)cc1S(=O)(=O)NC(C)c1ccccc1 (stereo unspecified)	8	-3	-3	91*
CCOC(=O)C1CCN(c2cc3c(cc2NC(=O)c2ccc(F)cc2)n(C)c(=O)n3C)CC1	20	-56	-90	81*
COc1cc(CCC(C)=O)ccc1OC(=O)c1c(-c2c(F)cccc2Cl)noc1C	/	1	-1	/
CCc1nnc(N/N=C/c2cc(Br)c(O)cc2O)n1N	0	-12	-25	-5
CCCNC(=O)N1C2=NC(C(=O)OC)=C(C(=O)OC)[C@@H]3N(Cc4ccccc4)c4ccccc4[C@]23C[C@H]1CO	80*	-1	3	3
CCCCC[C@@H]1[C@@H]2C(=C(OCC)C[C@@H]3C(=O)N(c4ccccc4)C(=O)[C@H]23)[C@H](c2ccccc2)N1S(=O)(=O)c1ccc(C)cc1	27	0	-2	3
O=C(O)c1ccccc1C(=O)Nc1cc(C(F)(F)F)ccc1N1CCCC1	20	10*	3	-3
